Source: ChEMBL document CHEMBL1201862, “PubChem BioAssay data set” (2004)
Hit rate of the full screen: of about 57,000 sequences, about 4,300 (7.5%) were called active. Cut-off read from the data, not from the text of the source: active = GI50 up to about 1.1 µM and inactive = higher. The list is a sample of the results. Potency and affinity values are given separately.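 Protocol summary: plate cells (96-well), add compound at 5 concentrations, incubate 48 h, interpolate endpoints linearly. Here, GI50 denotes the concentration required for 50% inhibition of growth.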

These substances were tested on HT-29 (assay: NCI tumour cell line growth inhibition, 48 h).

Substance | GI50
cis-Bis[[(trimethylsilyl)methyl]amino]tetrachloroplatinum(IV), CHEMBL2146191 | 4.11 µM
[Bis(aminomethyl)pentamethylenesilane]tetrachloropaltinum(IV), CHEMBL2146204 | 1.57 µM
[Bis(aminomethyl)tetramethylenesilane]tetrachloropaltinum(IV), CHEMBL2146189 | 4.9 µM
[Bis(aminomethyl)pentamethylenesilane]dichloropaltinum(II), CHEMBL2146202 | 3.19 µM
CISPLATIN, CHEMBL11359 | 7.93 µM
[Bis(aminomethyl)dimethylsilane]dichloroplatinum (II), CHEMBL2146201 | 18.1 µM
[Bis(aminomethyl)dimethylsilane]tetrachloroplatinum(IV), CHEMBL2146190 | 5.28 µM
[Bis(aminomethyl)ethylmethylsilane]tetrachloroplatinum(IV), CHEMBL2146192 | 1.57 µM
mu-(1,7-nanodiamine-N,N')bis-(cis-aminedichloroplatimum (II)), CHEMBL2146215 | 42.7 µM
[Bis(aminomethyl)tetramethylenesilane]dichloropaltinum(II), CHEMBL2146205 | 16.2 µM
[Bis(aminomethyl)diethylsilane]tetrachloroplatinum(IV), CHEMBL2146203 | 2.06 µM
